An excerpt weighted towards active compounds, which were near 1.1% of everything screened.
GALK inh = qHTS Assay for Inhibitors of Human Galactokinase (GALK); P51570; Purified GALK, Kinase-Glo residual ATP luminescence; Potency, µM (doses to about 57.5 µM), inactives show at the highest dose activity change, negative = inhibition, usual class: inhibitors; 0.007% of 270,000 active; also: potency is read from the fitted curve at half-maximal effect; % is scaled to controls: 0 for no effect and ±100 for the full control effect
Target sequence (P51570 whole entry, looked up): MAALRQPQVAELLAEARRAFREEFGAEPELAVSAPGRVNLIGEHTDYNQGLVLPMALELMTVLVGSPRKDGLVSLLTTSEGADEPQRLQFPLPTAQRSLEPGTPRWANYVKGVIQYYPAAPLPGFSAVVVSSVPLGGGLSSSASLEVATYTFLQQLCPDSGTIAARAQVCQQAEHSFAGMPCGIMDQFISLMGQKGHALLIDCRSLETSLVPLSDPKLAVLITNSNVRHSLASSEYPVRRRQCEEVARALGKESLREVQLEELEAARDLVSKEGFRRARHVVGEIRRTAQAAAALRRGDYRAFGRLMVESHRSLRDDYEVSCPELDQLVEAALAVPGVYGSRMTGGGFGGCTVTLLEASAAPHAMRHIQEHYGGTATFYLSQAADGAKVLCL
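ATP-depletion format; final 35 uM ATP, 100 uM D-galactose, 5 nM enzyme; pH 8.0 HEPES/Mg2+ buffer; 60 min RT; luminescence read 10 min after detection reagent.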
TrxR1 substrate = qHTS Assay for Substrates of Mammalian Selenoprotein Thioredoxin Reductase 1 (TrxR1): qHTS; Thioredoxin reductase 1, cytoplasmic (Rattus norvegicus), O89049; purified TrxR1 substrate turnover, NADPH consumption readout; Potency, µM (top dose mostly 114 µM), for the others: at the top dose activity change, negative = substrate turnover; 0.01% of 390,000 active; AID 588456, 2011; also: potency is read from the fitted curve at half-maximal effect; % is scaled to controls: 0 for no effect and ±100 for the full control effect; nearly all actives have a fitted effect of over 50% in size
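Rat TrxR1, dispensed at 90 nM, was prereduced with 400 uM NADPH (final) for 5 min at ~22 deg C, then incubated with compound 15 min before 400 uM selenite. A first-read NADPH fluorescence drop versus no-compound background flagged substrates.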
TrxR1 inh-1 = qHTS Assay for Inhibitors of Mammalian Selenoprotein Thioredoxin Reductase 1 (TrxR1): qHTS. Thioredoxin reductase 1, cytoplasmic (Rattus norvegicus), O89049. recombinant rTrxR1, NADPH fluorescence consumption, selenite substrate. Potency, µM (titrated, usually from 114 µM), for the others: top-dose activity change, negative = inhibition, most hits filed as inhibitors. 1% of 390,000 active; also: potency is read from the fitted curve at half-maximal effect; % is scaled to controls: 0 for no effect and ±100 for the full control effect; nearly all actives have a fitted effect of over 65% in size
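Rat TrxR1 (90 nM in the dispensed reagent) was pre-reduced with 400 uM NADPH for 5 min at room temperature, then incubated with compound for 15 min. After 400 uM selenite was added, NADPH fluorescence (Ex 340/Em 450 nm) was followed for 8 min.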
PI4K2A block = qHTS for small molecular inhibitors of PI4K2A. purified PI4K2A, ADP-Glo luminescence, 1 h; stronger effect = lower value. activity change, negative = inhibition, % at 76.9 µM. AID 1346378, 2018. 0.13% of 420,000 active; in the data active = activity change below about -50%; inconclusive = mostly about -30% to -49%;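 also: -100% = wells without enzyme as full effect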
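In this quantitative HTS, ADP production by PI4K2A was quantified luminescently after 1 h at ambient temperature; 100 microM adenosine served as plate-quality control.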
GR counterassay = qHTS Assay for Inhibitors of Mammalian Selenoprotein Thioredoxin Reductase 1 (TrxR1): Counterassay in Glutathione Reductase (GR); activity change, negative = inhibition, % at 57.1 µM; shares compounds with TrxR1 inh-1; purified GR, DTNB reduction absorbance 405 nm kinetic; 55 tested, under 10 active
TrxR1 inh-2 = qHTS Assay for Inhibitors of Mammalian Selenoprotein Thioredoxin Reductase 1 (TrxR1): Hit Validation in Primary Screen; recombinant TrxR1, NADPH fluorescence consumption, selenite substrate; shares compounds with TrxR1 inh-1; 50% of 55 active; Potency, µM, most hits filed as inhibitors
TrxR1 insulin MOA = qHTS Assay for Inhibitors of Mammalian Selenoprotein Thioredoxin Reductase 1 (TrxR1): Insulin MOA Assay; shares compounds with TrxR1 inh-1; TrxR1 Trx-coupled insulin reduction, NADPH absorbance 340 nm; Potency, µM; 20% of 55 active; AID 652037, 2013;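 active = compounds with a measured potency under 100 micromolar; inconclusive = filed, but no rule given; inactive = potency at or above that, or unmeasurable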
TrxR1 inh-3 = qHTS Assay for Inhibitors of Mammalian Selenoprotein Thioredoxin Reductase 1 (TrxR1): DTNB Assay; shares compounds with TrxR1 inh-1; purified TrxR1, DTNB reduction, A412; Potency, µM; 90% of 55 active;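 active = a half-inhibiting concentration could be measured and was below 100 µM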
* hit, by the source's call; i = inactive; u = inconclusive; x = not tested or not shown; ! = not confirmed by another sample; [ ] = dose if it differs, or a comment. Unless noted, calls follow the shape of the dose curve; as a rule, active = well fitted curve in the direction sought with a large enough effect; inconclusive = small, poorly fitted or top-dose-only effect, or another doubt; inactive = no such curve, though single readings can be large; an effect the other way counts as inactive or inconclusive.

SMILES	GALK inh	TrxR1 substrate	TrxR1 inh-1	PI4K2A block	others
O=C(Nc1ccc2nc(SCC(=O)N3CCOCC3)sc2c1)c1ccc(Cl)cc1	x	9.2%	41.3%	-2.2
O=C(Nc1ccc2nc(SCC(=O)N3CCCc4ccccc43)sc2c1)c1cccc(F)c1	x	9.6%	39.3%	2.3
Cc1cccc(N2C(=O)/C(=C/c3ccc(CN(CCC#N)S(C)(=O)=O)o3)C(=O)NC2=S)c1	-2.9%	-16.0%	7.94µM*	-16.6
COc1cccc(NC(=O)C2CCN(c3nnc(C)c4c(C)n(-c5ccccc5)nc34)CC2)c1	x	15.3%[57.1 µM]	28.5%[57.1 µM]	0.1
O=C1NC(=O)C(=Cc2ccc(OCCOc3ccc([N+](=O)[O-])cc3)cc2)C(=O)N1	8.7%	-4.7%	35.5µM*	-24.4
COc1cc(/C=C2\C(=O)NC(=O)N(c3ccccc3)C2=O)c([N+](=O)[O-])cc1OC	3.5%	6.6%[57.1 µM]	7.08µM*	-9.3
CCOc1ccc(N2C(=O)/C(=C/c3ccc(C)o3)C(=O)NC2=S)cc1	2.5%	-3.3%	25.1µM*	-18.4
O=C(O)CC1OCC=C2CN3CCC45C6=CC(=O)C(=O)C([N+](=O)[O-])=C6NC4C1C2CC35 (stereo not drawn)	10µM*	15.8µM*	15.8µM*	-60.9*
Cn1cc(/C=C2\C(=O)NC(=O)N(c3ccccc3)C2=O)c2ccccc21	x	-15.1%	-25.3%	-9.0
Cc1cccc(N2C(=O)NC(=O)/C(=C\c3cccn3-c3ccc(Cl)cc3)C2=O)c1	1.1%	17.3%	-15.2%	-50.2*
CC1COC2(c3ccccc3Cl)c3cc(Cl)ccc3NC(=O)CN12 (stereo not drawn)	x	x	x	0.6
CCc1cc(=O)oc2c(C)c(OCC(=O)N3CCC[C@@H]3C(=O)O)ccc12	x	111.5%	10.4%	5.8
O=C1NC(=O)C(=Cc2ccc(N3CCOCC3)cc2)C(=O)N1	7.4%	-3.1%	u	-12.4
CCC(C)N1C(=O)/C(=C\c2ccc(N3CCCCCC3)cc2)C(=O)NC1=S (stereo not drawn)	-0.1%	4.5%[57.1 µM]	8.91µM*	-9.8
O=C(c1cc2cc(Cl)ccc2[nH]1)N1CCC2(CC1)OCCO2	-2.6%	-4.8%	44.7µM*	1.4
CCOC(=O)N1CCN(/[N+]([O-])=N/Oc2ccc([N+](=O)[O-])cc2[N+](=O)[O-])CC1C (stereo not drawn)	x	-15.8%	u	x
Cc1ccc(OCCOc2cccc(C=C3C(=O)NC(=O)NC3=O)c2)c(C)c1	-2.7%	2.0%	7.94µM*	u
CN1C(=O)C(=Cc2ccccc2Oc2ccc(Cl)cc2)C(=O)N(C)C1=O	1.1%	-2.1%	u	-25.3
Cc1ccc(/C=C2\C(=O)NC(=S)N(c3cccc(F)c3)C2=O)o1	4.2%	-2.6%	7.94µM*	-4.8
Cc1cc(N2CCCCC2)ccc1C=C1C(=O)N(C)C(=S)N(C)C1=O	-1.3%	-1.0%	11.2µM*	-4.3
CCOC(=O)CCCc1cc[c]([Sb](=[O])([OH])[OH])cc1	x	-6.2%	1.12µM*	x
CN1C(=O)C(=Cc2cn(CC(=O)N3CCCC3)c3ccccc23)C(=O)N(C)C1=O	-2.3%	2.4%	8.2%	-4.4
COc1cc(/C=C2\C(=O)NC(=O)N(c3ccccc3)C2=O)cc(OC)c1O	-2.2%	-15.3%	25.1µM*	-20.3
ClCCN(CCCl)/C(=C\c1ccccc1)c1ccnc2ccccc12	x	-23.7%	u	x
O=C1C=CC2C3C(=O)N(c4ccccc4)C(=O)C3C1N2Cc1ccccc1 (stereo not drawn)	x	5.7%[11.4 µM]	3.55µM*	12.0	GR counterassay=-0.9;TrxR1 inh-2=u;TrxR1 insulin MOA=17µM*;TrxR1 inh-3=1.49µM*
SMILES	GALK inh	TrxR1 substrate	TrxR1 inh-1	PI4K2A block	others
CCC(C)N1C(=O)/C(=C\c2cc3c4c(c2)CCCN4CCC3)C(=O)NC1=S (stereo not drawn)	x	-0.8%	31.6µM*	-7.0
COc1ccc2c(c1)c(C(=O)O)c(C)n2CC(C)C	-3.6%	12.1%	13.5%	7.1
COc1ccc(OC)c(N2C(=O)/C(=C/c3ccco3)C(=O)NC2=S)c1	-19.6%	-9.8%	28.2µM*	u
O=C(N/N=C/c1c(O)n(Cc2ccc(F)cc2)c(=O)[nH]c1=O)c1ccccc1	-3.3%	1.8%[57.1 µM]	1.1%[57.1 µM]	0.5
CC(C(=O)c1ccccc1)N(C)C (stereo not drawn)	x	x	x	-0.6
Cc1cccc(N2C(=O)NC(=O)/C(=C\C=C\c3ccco3)C2=O)c1	-5.1%	-10.6%	u	u

Compound activity from PubChem.
